Records with an inconclusive call do not appear. Activity calls are given as the source filed them. Rule for the calls, unless noted: active = hit-call score of the fitted dose curve at least 0.9, where 1 is the maximum; inactive = score below 0.9.
Legend:
[1] = BSK_4H_Eotaxin3: BioMAP Diversity Plus: 4H Assay for Eotaxin 3 Biomarker Activity (AID 2283000); conditions: primary human endothelial cells (HUVEC); actives raise or lower the signal
In short: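 Endothelial primary cells (human umbilical vein) exposed to compound for 24 h. ELISA detection of Eotaxin-3.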

[2] = target: human Peroxisome Proliferator-activated Receptor alpha (PPARa), PPARA (gene 5465) (UniProt Q07869); assay: ATG_PPARa_TRANS: Attagene TRANS-FACTORIAL HepG2 Assay for human Peroxisome Proliferator-activated Receptor alpha (PPARa) (AID 2283001; active = hit-call score of the fitted dose curve at least 0.9, where 1 is the maximum)
In short: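 Measures transcriptional activity of an exogenous chimeric PPARa-Gal4 protein in transiently transfected HepG2 cells after 24 h dosing. Reporter mRNA quantified via RT-PCR and capillary electrophoresis; DMSO served as negative control.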

[3] = target: human Peroxisome Proliferator-activated Receptor delta (PPARd), PPARD (gene 5467) (UniProt Q03181); assay: ATG_PPARd_TRANS: Attagene TRANS-FACTORIAL HepG2 Assay for human Peroxisome Proliferator-activated Receptor delta (PPARd) (AID 2283002; active = hit-call score of the fitted dose curve at least 0.9, where 1 is the maximum)
In short: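 Read-out: reporter mRNA induction, quantified by fluorescent RT-PCR products resolved by capillary electrophoresis. Human HepG2 liver cells carried transiently transfected Gal4-UAS reporter constructs with chimeric NR-Gal4 fusions. Cells were dosed for 24 h; DMSO served as baseline.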

[4] = read-out: Intercellular Adhesion Molecule 1 (ICAM1), ICAM1 (gene 3383); assay: BSK_3C_ICAM1: BioMAP Diversity Plus: 3C Assay for Intercellular Adhesion Molecule 1 (ICAM1) Biomarker Activity (AID 2283003); conditions: primary human endothelial cells (HUVEC); actives raise or lower the signal
In short: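 Human vascular endothelial primary cells, 3C conditions, 24 h treatment. ICAM-1 by ELISA.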

[5] = BSK_3C_Proliferation: Cell Proliferation Assessment in the BioMAP Diversity Plus: 3C Assay (AID 2283006); conditions: primary human endothelial cells (HUVEC);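 for AC50: potency may reflect either rise or fall in cell number versus DMSO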
In short: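 Proliferation of human vascular endothelial primary cells after 48 h dosing, quantified as SRB-stained protein at 560 nm relative to DMSO.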

[6] = target: Nuclear receptor subfamily 1 group I member 2 (Homo sapiens) (UniProt O75469); assay: ATG_PXR_TRANS: Attagene TRANS-FACTORIAL HepG2 Assay for human Pregnane X Receptor (PXR) (AID 2283008; active = hit-call score of the fitted dose curve at least 0.9, where 1 is the maximum)
In short: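 Fluorescence intensity of FAM-labelled, HpaI-digested reporter amplicons, separated by capillary electrophoresis, quantifies induction. HepG2 cells with PXR-Gal4 trans-reporter system were exposed 24 h; DMSO defines baseline.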

[7] = target: Retinoic acid receptor RXR-alpha (Homo sapiens) (UniProt P19793); assay: ATG_RXRa_TRANS: Attagene TRANS-FACTORIAL HepG2 Assay for human Retinoid X Receptor alpha (RXRa) (AID 2283012; active = hit-call score of the fitted dose curve at least 0.9, where 1 is the maximum)
In short: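 Cells (HepG2) carried transiently transfected GAL4-responsive reporter units. Following a 24 h chemical incubation, reporter mRNA induction was read via RT-PCR fragment analysis; DMSO served as negative control and baseline.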

[8] = target: human Retinoid X Receptor beta (RXRb), RXRB (gene 6257) (UniProt P28702); assay: ATG_RXRb_TRANS: Attagene TRANS-FACTORIAL HepG2 Assay for human Retinoid X Receptor beta (RXRb) (AID 2283013; active = hit-call score of the fitted dose curve at least 0.9, where 1 is the maximum)
In short: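 Multiplexed TRANS reporter assay in HepG2; 24 h dosing; reporter mRNA by RT-PCR/CE fluorescence; gain-of-signal relative to DMSO.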

[9] = target: human Thyroid Receptor alpha (THRa1), THRA (gene 7067) (UniProt P10827); assay: ATG_THRa1_TRANS: Attagene TRANS-FACTORIAL HepG2 Assay for human Thyroid Receptor alpha (THRa1) (AID 2283014; active = hit-call score of the fitted dose curve at least 0.9, where 1 is the maximum)
In short: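 First, HepG2 cells receive multiple GAL4-UAS reporter units and the chimeric receptor. They are then dosed for 24 h, after which RNA is reverse-transcribed, amplified, labelled, HpaI-cut and sized by capillary electrophoresis; gain relative to DMSO is scored.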

[10] = read-out: E-selectin (Homo sapiens) (UniProt P16581); assay: BSK_3C_Eselectin: BioMAP Diversity Plus: 3C Assay for Eselectin Biomarker Activity (AID 2283015); conditions: primary human endothelial cells (HUVEC); actives raise or lower the signal;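 note: cell surface E-selectin protein quantified by ELISA 24 h after dosing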
In short: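 Human vascular endothelium from umbilical vein is exposed to test chemicals for 24 h. E-selectin levels are read by ELISA and compared with DMSO controls.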

[11] = read-out: Interleukin-1 alpha (IL1a), IL1A (gene 3552); assay: BSK_BE3C_IL1a: BioMAP Diversity Plus: BE3C Assay for Interleukin-1 alpha (IL1a) Biomarker Activity (AID 2283016); conditions: primary human bronchial epithelial cells; actives raise or lower the signal
In short: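 Cultures of primary human bronchial epithelial cells receive test chemical. After 24 h, IL-1a is quantified by ELISA, while parallel wells are fixed in TCA and SRB-stained for total protein. Changes in either direction are fitted relative to DMSO.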

[12] = read-out: Monocyte Chemoattractant Protein-1 (MCP1), CCL2 (gene 6347); assay: BSK_3C_MCP1: BioMAP Diversity Plus: 3C Assay for Monocyte Chemoattractant Protein-1 (MCP1) Biomarker Activity (AID 2283017); conditions: primary human endothelial cells (HUVEC); actives raise or lower the signal
In short: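 Endothelial cells from human umbilical vein are dosed with chemical, cultured 24 h, then assayed for MCP-1 by ELISA; both increases and decreases are modelled against DMSO controls.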

[13] = read-out: Monocyte Chemoattractant Protein-1 (MCP1), CCL2 (gene 6347); assay: BSK_4H_MCP1: BioMAP Diversity Plus: 4H Assay for Monocyte Chemoattractant Protein-1 (MCP1) Biomarker Activity (AID 2283018); conditions: primary human endothelial cells (HUVEC); actives raise or lower the signal
In short: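 Readout: MCP-1 ELISA on compound-treated HUVEC, sampled 24 h post-dosing. Baseline and negative control DMSO; bidirectional fit. Overt toxicity checked alongside by sulforhodamine B protein staining at time of biomarker measurement.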

[14] = read-out: Human Leukocyte Antigen - DR isotype (HLADR), HLA-DRA (gene 3122); assay: BSK_3C_HLADR: BioMAP Diversity Plus: 3C Assay for Human Leukocyte Antigen - DR isotype (HLADR) Biomarker Activity (AID 2283019); conditions: primary human endothelial cells (HUVEC); actives raise or lower the signal
In short: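 Endothelial cells from human umbilical vein are treated with test chemical; after 24 h, HLA-DR levels are measured by ELISA. Data are fitted in both directions using DMSO as the baseline.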

[15] = target: human RAR-related Orphan Receptor beta (RORb), RORB (gene 6096) (UniProt Q92753); assay: ATG_RORb_TRANS: Attagene TRANS-FACTORIAL HepG2 Assay for human RAR-related Orphan Receptor beta (RORb) (AID 2283010; active = hit-call score of the fitted dose curve at least 0.9, where 1 is the maximum)
In short: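 In this TRANS-format test, human HepG2 cells express chimeric NR-Gal4 fusion proteins driving GAL4-UAS reporters. After 24 h dosing, reporter transcripts are measured by fluorescent RT-PCR/capillary electrophoresis, with DMSO as negative control.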

[16] = target: human Retinoic Acid Receptor gamma (RARg), RARG (gene 5916) (UniProt P13631); assay: ATG_RARg_TRANS: Attagene TRANS-FACTORIAL HepG2 Assay for human Retinoic Acid Receptor gamma (RARg) (AID 2283009; active = hit-call score of the fitted dose curve at least 0.9, where 1 is the maximum)
In short: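 HepG2, RARg-GAL4 TRANS system, 24 h exposure; reporter mRNA by RT-PCR + CE fluorescence; increase over DMSO.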

Measured: AC50

Sequence of Nuclear receptor subfamily 1 group I member 2 (Homo sapiens) (O75469 whole entry, looked up, the tested form may be a part): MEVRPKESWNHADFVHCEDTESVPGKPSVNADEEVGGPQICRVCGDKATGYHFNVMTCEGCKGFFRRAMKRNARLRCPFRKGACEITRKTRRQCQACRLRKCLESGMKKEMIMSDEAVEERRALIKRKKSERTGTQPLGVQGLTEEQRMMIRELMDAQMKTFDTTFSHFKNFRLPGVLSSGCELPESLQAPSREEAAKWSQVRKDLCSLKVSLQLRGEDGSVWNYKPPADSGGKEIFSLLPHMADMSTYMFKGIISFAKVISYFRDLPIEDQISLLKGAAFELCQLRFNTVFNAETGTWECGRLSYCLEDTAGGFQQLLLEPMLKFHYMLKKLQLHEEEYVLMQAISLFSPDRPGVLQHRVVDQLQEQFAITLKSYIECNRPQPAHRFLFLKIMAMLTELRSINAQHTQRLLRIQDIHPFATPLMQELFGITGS
Sequence of human Retinoid X Receptor beta (RXRb), RXRB (gene 6257) (P28702 whole entry, looked up): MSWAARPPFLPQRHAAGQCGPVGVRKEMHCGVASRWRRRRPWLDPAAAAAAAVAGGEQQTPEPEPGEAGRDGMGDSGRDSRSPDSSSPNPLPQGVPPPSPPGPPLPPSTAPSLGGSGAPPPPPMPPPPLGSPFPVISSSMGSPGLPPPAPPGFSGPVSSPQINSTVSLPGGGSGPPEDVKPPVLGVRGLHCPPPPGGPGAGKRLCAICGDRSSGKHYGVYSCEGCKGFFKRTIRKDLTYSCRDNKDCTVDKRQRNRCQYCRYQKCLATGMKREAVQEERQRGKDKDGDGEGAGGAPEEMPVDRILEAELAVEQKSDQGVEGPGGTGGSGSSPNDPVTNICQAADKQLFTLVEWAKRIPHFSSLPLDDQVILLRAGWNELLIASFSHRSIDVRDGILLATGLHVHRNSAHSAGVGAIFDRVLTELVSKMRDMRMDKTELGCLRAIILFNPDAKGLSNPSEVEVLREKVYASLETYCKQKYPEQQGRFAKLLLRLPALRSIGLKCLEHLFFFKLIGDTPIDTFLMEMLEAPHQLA
Sequence of human Peroxisome Proliferator-activated Receptor delta (PPARd), PPARD (gene 5467) (Q03181 whole entry, looked up, the tested form may be a part): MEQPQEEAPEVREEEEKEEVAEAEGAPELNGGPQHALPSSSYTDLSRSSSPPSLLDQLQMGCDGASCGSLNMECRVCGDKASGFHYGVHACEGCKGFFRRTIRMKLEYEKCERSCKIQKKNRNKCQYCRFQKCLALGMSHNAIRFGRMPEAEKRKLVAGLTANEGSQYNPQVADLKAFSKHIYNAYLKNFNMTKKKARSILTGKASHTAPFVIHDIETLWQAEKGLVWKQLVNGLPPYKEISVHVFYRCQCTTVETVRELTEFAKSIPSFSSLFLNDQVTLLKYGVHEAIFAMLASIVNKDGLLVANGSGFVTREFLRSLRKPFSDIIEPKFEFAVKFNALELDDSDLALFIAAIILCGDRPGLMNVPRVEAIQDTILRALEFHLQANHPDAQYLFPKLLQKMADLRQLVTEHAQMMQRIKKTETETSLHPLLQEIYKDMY
Sequence of E-selectin (Homo sapiens) (P16581 whole entry, looked up): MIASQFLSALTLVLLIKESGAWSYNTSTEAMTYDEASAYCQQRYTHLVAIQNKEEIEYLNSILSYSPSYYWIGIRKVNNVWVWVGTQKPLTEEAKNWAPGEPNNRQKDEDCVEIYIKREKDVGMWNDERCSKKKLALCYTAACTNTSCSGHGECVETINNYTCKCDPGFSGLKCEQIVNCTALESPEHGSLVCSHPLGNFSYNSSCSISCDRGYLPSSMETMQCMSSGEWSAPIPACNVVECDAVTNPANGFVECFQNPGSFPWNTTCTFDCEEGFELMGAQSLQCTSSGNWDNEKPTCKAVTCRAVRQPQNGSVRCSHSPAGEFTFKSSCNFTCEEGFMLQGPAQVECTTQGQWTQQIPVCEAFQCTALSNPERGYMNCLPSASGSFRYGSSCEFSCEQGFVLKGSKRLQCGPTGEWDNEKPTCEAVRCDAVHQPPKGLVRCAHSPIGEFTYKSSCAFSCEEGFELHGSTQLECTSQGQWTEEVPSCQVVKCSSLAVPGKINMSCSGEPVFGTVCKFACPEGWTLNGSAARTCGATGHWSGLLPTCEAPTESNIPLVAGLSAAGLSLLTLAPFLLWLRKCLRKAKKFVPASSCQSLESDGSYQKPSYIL
Sequence of Retinoic acid receptor RXR-alpha (Homo sapiens) (P19793 whole entry, looked up, the tested form may be a part): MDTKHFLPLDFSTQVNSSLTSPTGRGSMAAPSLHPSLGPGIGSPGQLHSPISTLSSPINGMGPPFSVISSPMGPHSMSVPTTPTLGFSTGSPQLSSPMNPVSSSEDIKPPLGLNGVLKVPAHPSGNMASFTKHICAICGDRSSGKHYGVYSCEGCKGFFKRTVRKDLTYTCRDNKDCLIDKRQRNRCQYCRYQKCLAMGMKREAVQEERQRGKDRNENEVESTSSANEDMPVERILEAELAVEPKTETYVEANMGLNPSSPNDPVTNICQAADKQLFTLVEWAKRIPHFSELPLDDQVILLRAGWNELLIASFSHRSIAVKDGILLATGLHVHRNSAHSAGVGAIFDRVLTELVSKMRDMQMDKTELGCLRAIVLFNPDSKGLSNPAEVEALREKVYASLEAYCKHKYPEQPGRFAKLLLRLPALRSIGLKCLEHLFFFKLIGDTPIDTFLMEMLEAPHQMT
Sequence of human Peroxisome Proliferator-activated Receptor alpha (PPARa), PPARA (gene 5465) (Q07869 whole entry, looked up, the tested form may be a part): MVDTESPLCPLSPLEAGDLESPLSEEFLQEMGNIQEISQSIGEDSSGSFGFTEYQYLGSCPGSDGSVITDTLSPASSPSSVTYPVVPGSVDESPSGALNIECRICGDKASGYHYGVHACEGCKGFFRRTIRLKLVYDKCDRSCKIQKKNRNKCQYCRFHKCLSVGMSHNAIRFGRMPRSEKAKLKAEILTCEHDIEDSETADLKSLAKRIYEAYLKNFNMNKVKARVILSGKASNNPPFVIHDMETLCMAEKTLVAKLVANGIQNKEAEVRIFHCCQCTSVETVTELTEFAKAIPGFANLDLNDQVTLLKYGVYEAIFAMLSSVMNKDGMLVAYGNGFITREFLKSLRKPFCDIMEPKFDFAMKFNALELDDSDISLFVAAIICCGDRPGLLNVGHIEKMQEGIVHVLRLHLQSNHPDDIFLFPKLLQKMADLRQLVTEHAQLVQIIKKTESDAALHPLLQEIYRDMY
Sequence of human Retinoic Acid Receptor gamma (RARg), RARG (gene 5916) (P13631 whole entry, looked up, the tested form may be a part): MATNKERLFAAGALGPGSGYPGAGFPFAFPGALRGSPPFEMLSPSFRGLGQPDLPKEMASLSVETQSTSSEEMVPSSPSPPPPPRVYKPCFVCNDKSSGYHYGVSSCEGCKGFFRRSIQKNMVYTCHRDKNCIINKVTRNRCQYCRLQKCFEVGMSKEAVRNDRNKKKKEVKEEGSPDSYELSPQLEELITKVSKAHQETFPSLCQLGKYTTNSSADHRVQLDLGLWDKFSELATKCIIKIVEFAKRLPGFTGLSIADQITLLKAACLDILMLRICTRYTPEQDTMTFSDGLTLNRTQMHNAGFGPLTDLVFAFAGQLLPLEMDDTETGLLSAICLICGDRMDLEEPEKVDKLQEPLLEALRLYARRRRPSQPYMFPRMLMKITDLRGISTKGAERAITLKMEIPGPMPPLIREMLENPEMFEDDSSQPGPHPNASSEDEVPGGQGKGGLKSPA
Sequence of human Thyroid Receptor alpha (THRa1), THRA (gene 7067) (P10827 whole entry, looked up, the tested form may be a part): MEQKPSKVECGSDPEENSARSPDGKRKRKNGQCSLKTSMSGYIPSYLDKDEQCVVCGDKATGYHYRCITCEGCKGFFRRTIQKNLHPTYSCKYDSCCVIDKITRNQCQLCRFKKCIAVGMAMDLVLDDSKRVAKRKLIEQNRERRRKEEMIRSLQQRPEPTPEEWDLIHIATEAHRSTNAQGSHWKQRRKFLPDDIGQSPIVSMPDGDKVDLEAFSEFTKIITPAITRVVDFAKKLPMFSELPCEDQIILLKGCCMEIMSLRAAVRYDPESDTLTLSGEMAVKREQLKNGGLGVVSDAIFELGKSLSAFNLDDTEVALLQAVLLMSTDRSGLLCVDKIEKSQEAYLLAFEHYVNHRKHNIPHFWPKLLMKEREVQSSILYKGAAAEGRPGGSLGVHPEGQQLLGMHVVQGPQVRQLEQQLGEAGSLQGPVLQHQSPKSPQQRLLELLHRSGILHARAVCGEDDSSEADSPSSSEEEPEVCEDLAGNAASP
Sequence of human RAR-related Orphan Receptor beta (RORb), RORB (gene 6096) (Q92753 whole entry, looked up, the tested form may be a part): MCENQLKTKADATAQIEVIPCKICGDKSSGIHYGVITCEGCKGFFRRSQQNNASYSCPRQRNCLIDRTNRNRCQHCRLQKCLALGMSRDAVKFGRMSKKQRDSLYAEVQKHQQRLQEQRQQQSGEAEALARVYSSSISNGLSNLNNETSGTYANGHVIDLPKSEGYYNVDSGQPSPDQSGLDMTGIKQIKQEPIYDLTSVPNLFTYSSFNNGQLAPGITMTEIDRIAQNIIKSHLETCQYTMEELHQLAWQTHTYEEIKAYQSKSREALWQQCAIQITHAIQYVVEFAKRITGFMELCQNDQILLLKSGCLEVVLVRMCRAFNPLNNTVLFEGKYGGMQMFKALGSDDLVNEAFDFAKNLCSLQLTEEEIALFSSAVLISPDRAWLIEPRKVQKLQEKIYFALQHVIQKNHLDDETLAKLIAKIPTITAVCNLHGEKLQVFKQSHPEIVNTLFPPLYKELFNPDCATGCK

CCCCCCOCCO
inactive: [1] | [2] | [3] | [4] | [5] | [6] | [7] | [8] | [9] | [10] | [11] | [12] | [13] | [14]

O=c1[nH]cc(F)c(=O)[nH]1
active: [5] 7.81 µM
inactive: [1] | [2] | [3] | [4] | [15] | [7] | [8] | [10] | [11] | [12] | [13] | [14]

CN1CCN(Cc2cc(-c3ccc4[nH]c(=O)oc4c3)co2)[C@@H](c2ccc(F)cc2)C1
inactive: [1] | [2] | [3] | [4] | [6] | [7] | [10] | [11]
active: [5] 23.4 µM | [12] 17.6 µM | [13] 3.68 µM | [14] 27.6 µM

CCCCCC(=O)O
inactive: [1] | [2] | [3] | [4] | [5] | [16] | [7] | [8] | [10] | [11] | [12] | [13] | [14]

C1CCC(SSC2CCCCC2)CC1
inactive: [2] | [3] | [4] | [6] | [16] | [7] | [8] | [9] | [10] | [11] | [12] | [13]
active: [1] 32.7 µM | [5] 28.5 µM | [14] 20 µM
